# Laboratory results as given in PMC4336329 (PLoS ONE, 2015).
# The campaign covered roughly 310,000 compounds. About 14,000 (4.5%) showed an effect of 50% or more. The effect is printed as a negative number. For the sample, strong results were picked, then their nearest neighbours and some compounds at random.
# Molecular target: human ether-à-go-go-related gene (hERG) potassium channel (human, UniProt Q12809)
# Experiment: primary screen, population patch clamp on CHO cells stably expressing hERG; higher = less effect of the substance
# 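Further: peak tail current of the secondary pulse compared with the same well before compound.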
# Chain of human ether-à-go-go-related gene (hERG) potassium channel (Q12809 whole entry, looked up): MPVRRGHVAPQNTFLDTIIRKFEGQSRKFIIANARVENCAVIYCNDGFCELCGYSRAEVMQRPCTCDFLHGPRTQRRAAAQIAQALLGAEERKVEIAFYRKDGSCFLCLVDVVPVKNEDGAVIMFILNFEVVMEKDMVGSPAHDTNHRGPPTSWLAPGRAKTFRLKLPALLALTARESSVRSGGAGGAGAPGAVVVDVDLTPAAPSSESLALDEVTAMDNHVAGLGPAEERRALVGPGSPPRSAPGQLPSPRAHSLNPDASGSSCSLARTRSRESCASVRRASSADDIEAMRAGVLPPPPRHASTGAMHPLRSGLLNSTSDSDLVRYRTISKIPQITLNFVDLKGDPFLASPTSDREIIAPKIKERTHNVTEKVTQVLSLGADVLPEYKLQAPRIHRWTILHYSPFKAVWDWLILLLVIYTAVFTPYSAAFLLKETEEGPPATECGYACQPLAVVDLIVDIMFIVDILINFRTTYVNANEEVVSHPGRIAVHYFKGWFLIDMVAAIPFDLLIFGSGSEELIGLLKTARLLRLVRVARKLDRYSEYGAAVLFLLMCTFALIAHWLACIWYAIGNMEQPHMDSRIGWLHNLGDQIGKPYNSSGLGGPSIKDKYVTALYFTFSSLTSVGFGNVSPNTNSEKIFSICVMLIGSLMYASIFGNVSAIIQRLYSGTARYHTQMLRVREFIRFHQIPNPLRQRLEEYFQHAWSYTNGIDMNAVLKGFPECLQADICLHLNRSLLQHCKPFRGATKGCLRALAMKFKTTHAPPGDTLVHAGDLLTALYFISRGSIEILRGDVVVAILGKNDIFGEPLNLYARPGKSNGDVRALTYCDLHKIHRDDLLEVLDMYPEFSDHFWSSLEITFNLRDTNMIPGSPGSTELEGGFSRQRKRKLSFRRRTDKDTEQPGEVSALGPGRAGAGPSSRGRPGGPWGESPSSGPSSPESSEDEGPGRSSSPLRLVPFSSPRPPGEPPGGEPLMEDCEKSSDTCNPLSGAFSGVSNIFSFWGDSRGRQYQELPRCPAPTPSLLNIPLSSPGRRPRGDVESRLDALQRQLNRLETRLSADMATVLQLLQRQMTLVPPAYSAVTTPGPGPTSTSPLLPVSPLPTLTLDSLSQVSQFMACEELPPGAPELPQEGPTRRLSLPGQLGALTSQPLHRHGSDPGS
row,Compound,"hERG current change (%, negative = inhibition) at 10uM"
1,CCN1CCN(c2oc(-c3ccc(OC)cc3)nc2C#N)CC1,-45.6%
2,O=C(C1CCN(CC2CC=CCC2)CC1)N(CCc1ccccc1)Cc1ccccc1 (stereo not drawn),-72%
3,O=C(CCc1ccccc1)Nc1ccnn1C1CCN(Cc2ncc[nH]2)CC1,19%
4,CCCN1CCN(C(=O)c2ccc(Sc3ccc(C)cc3)c(NC(C)=O)c2)CC1,-50.6%
5,CN(C)c1ccc(/C=C2\C(=N)N3N=C(CC(=O)N4CCCC4)SC3=NC2=O)cc1Br,4.09%
6,COc1ccc2nc(C)cc(N3CC(C)OC(C)C3)c2c1 (stereo not drawn),-49.6%
7,CCOc1ccccc1NC(=O)C(C)CC (stereo not drawn),-6.76%
8,Cc1nc2scc(C)n2c(=O)c1S(=O)(=O)NCC1CCN(Cc2ccc(Cl)cc2)CC1,-50.1%
9,O=C1CC(N2CCC(c3nc4ccccc4o3)CC2)C(=O)N1c1ccc(Cl)c(C(F)(F)F)c1 (stereo not drawn),6.87%
10,O=c1c(Cc2ccc(F)cc2)c(O)ccn1Cc1ccc(Cl)cc1Cl,6.08%
11,Cc1cc(N2CCCCC2)nc2c(C)cccc12,15%
12,O=C(CCc1ccc(S(=O)(=O)NCc2ccccc2)cc1)N1CCN(Cc2ccc3c(c2)OCO3)CC1,-41.2%
13,CNC(CC(C)C)C(=O)NC1C(=O)NC(CC(N)=O)C(=O)NC2C(=O)NC3C(=O)NC(C(=O)NC(C(=O)O)c4cc(O)cc(O)c4-c4cc3ccc4O)C(O)c3ccc(c(Cl)c3)Oc3cc2cc(c3OC2OC(CO)C(O)C(O)C2OC2C[C@](C)(N)C(O)C(C)O2)Oc2ccc(cc2Cl)C1O (stereo partly drawn),9.61%
14,COc1cc(CNC(=O)c2ccc3c(c2)S(=O)(=O)c2ccccc2C3=O)cc(OC)c1,-0.0926%
15,CCCCCCCN1C(Nc2ccccc2)=NC[C@@H]1CC(C)C,-73.7%
16,CCC(=O)N1CCN(c2ccc(NC(=O)c3ccc(C#N)cc3F)cc2Cl)CC1,-7.73%
17,O=S(=O)(NCC(c1cccnc1)N1CCN(Cc2ccccc2)CC1)c1ccccc1 (stereo not drawn),-68.9%
18,CCn1c(SCC(=O)Nc2ccccc2)nnc1-c1cccs1,-70.8%
19,CC(=O)OCCNc1cc(Sc2nc3ccccc3[nH]2)c2nonc2c1[N+](=O)[O-],-12.1%

row,Compound,"hERG current change (%, negative = inhibition) at 10uM"
1,CC(=O)Nc1cccc(-c2nnc(SCC(=O)n3c4c(c5ccccc53)CCCC4)n2C)c1,2.33%
2,CN(Cc1ccccc1)C1=CC(=[N+]2CCCCC2)CC(C)(C)C1.[I-],-54.3%
3,O=C(O)CC1Sc2nnc(COc3ccc(Cl)cc3)n2N=C1c1ccccc1 (stereo not drawn),21.2%
4,O=C(NCc1ccc(F)cc1)C(c1ccccc1)c1ccccc1,4.43%
5,CCOC(=O)c1ccccc1NC(=O)COC(=O)CCC(=O)c1ccccc1,16.3%
6,O=C(NCc1ccco1)/C(=C\C=C\c1ccccc1)NC(=O)c1ccccc1Br,-70.5%
7,COCCCNC(=O)CNC(=S)N(Cc1ccccc1)Cc1cccnc1,-9.77%
8,CC1CCN(CCCNC(=O)c2ccc(CS(=O)(=O)Cc3ccc(Cl)cc3)o2)CC1,-44%
9,COc1cc(CN2CCN(CCc3ccccc3)C(CCO)C2)cc(OC)c1 (stereo not drawn),-63.5%
10,O=C(Nc1nnc(COc2ccc(Cl)cc2)s1)c1cccs1,-6.91%
11,Cc1ccc(-c2csc3nnc(SCC(=O)Nc4nsc(-c5ccccc5)n4)n23)cc1,-62.9%
12,O=C(CN1CCC(n2nnc3cc(C(F)(F)F)ccc32)CC1)N1CCc2ccccc21,-19.9%
13,COc1ccc(CN2C3CCCC2CC(NC(=O)Nc2cccc(C)c2)C3)cc1 (stereo not drawn),-75.3%
14,COc1ccc(CCNC(=O)[C@@H](NC(=O)c2ccccc2F)C(C)C)cc1OC,-9.87%
15,O=C(C[n+]1ccc2ccccc2c1)c1ccc(NC(=O)c2ccccc2)cc1.[Br-],-0.135%
16,COc1ccc(S(=O)(=O)Cc2ccc(C(=O)N3CCN(c4cc(Cl)ccc4C)CC3)o2)cc1,9.01%
17,CCOc1ccc(C(=O)NCCN2CCCCC2)c(OCC)c1,-23.1%
18,Cc1ccc(-c2nc(N)c3c(-c4ccc(C)cc4)nn(C(C)(C)C)c3n2)cc1,-1.71%
19,Cc1cc(C)n2nc(C)c(-c3ccc(Cl)cc3)c2n1,27.1%

row,Compound,"hERG current change (%, negative = inhibition) at 10uM"
1,COc1ccc(C/C(N)=N/OC(=O)Cc2ccccc2)cc1,-7.03%
2,COc1ccccc1-c1nnc(NC(=O)C2=COCCO2)o1,14.3%
3,CNCc1cc2ccc(C)cc2[nH]c1=O,-33.1%
4,COc1ccc(C(=O)N2CCN(c3ccc(C)c(C)c3)CC2)cc1OC,-6.14%
5,COc1ccc(NCc2ccc([N+](=O)[O-])s2)cc1,-13.6%
6,CCOC(=O)N/N=C(\C)c1ccc(Oc2ncccn2)cc1,17.1%
7,CCN(CC)c1ccc(NC(=O)CN2CCN(CC(=O)Nc3ccccc3OC)CC2)cc1,-26.9%
8,O=C(Nc1c2c(nn1-c1ccccc1)CS(=O)C2)c1ccco1 (stereo not drawn),7.5%
9,CCOC(=O)c1c(NC(=O)COc2ccccc2)sc2c1CC(C)(C)NC2(C)C,14.3%
10,Fc1ccc(CSc2nnc(CN3CCOCC3)n2-c2ccccc2)c(Cl)c1,-24%
11,Cc1cc(C)cc(NC(=S)N(C)C)c1,-5.83%
12,COC(=O)CCCC(=O)N(C)CC1CCCN(CCc2ccccc2C)C1 (stereo not drawn),-53.6%
13,COc1ccc(C(=O)NCCc2c[nH]c3ccccc23)cc1S(=O)(=O)N1CCCCC1C (stereo not drawn),-12%
14,Cc1c(NC(=O)C(C)Sc2ccccc2)c(=O)n(-c2ccccc2)n1C (stereo not drawn),-1.92%
15,CC(C)C(=O)N1CCN(c2ccccc2NC(=S)NC(=O)c2cccs2)CC1,-2.66%
16,CCOC(C(=O)OCCCN(CC)CC)(c1ccccc1)c1ccccc1.Cl,-11.5%
17,CCN1CCN(C(=O)c2sc3nc(C)nc(N4CCC(C)CC4)c3c2C)CC1,-8.16%
18,CCN(CC)CCCN1C(=O)C(=O)/C(=C(/O)c2ccc3c(c2)OCCO3)C1c1ccco1 (stereo not drawn),-6.06%
19,CSc1ccccc1NC(=O)CN(C)C(=O)Cc1c[nH]c2ccccc12,-0.585%
